Among the data in ChEMBL document CHEMBL1961873, “Compounds: GSK PKIS; Assays: Nanosyn kinase panel” (2012) are inhibition values, retold here.

The target of assay [1] is Mitogen-activated protein kinase 3 (Homo sapiens) (UniProt P27361). The settings on record: at 1 µM.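 Note: values are mean percent inhibition of MAPK3.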
The target of assay [2] is SRSF protein kinase 3 (Homo sapiens) (UniProt Q9UPE1). The settings on record: at 0.1 µM.
Assay [3] has the same target. The settings on record: at 1 µM.
For assay [4], the target named is Mitogen-activated protein kinase 14 (Homo sapiens) (UniProt Q16539). The settings on record: at 0.1 µM.
Assay [5] has the same target. The settings on record: at 1 µM.
Assay [6] has as its target Mitogen-activated protein kinase 11 (Homo sapiens) (UniProt Q15759). The settings on record: at 0.1 µM.
Assay [7] shares this target. The settings on record: at 1 µM.
The target in assay [8] is T1, Mitogen-activated protein kinase 13 (Homo sapiens) (UniProt O15264).
T1 sequence (whole entry): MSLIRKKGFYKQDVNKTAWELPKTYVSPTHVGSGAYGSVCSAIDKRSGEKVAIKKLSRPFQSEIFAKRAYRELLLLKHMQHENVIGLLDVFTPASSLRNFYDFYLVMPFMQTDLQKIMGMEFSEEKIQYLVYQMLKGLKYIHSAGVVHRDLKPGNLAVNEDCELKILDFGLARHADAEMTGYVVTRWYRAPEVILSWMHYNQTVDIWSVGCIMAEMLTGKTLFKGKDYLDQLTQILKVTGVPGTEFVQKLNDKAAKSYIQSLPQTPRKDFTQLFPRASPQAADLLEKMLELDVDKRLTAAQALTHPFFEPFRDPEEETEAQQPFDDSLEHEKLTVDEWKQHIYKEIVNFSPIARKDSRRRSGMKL
The settings on record: at 0.1 µM.

The target of assay [9] is T1, Mitogen-activated protein kinase 13 (Homo sapiens). The settings on record: at 1 µM.
The target of assay [10] is T2, Mitogen-activated protein kinase 12 (Homo sapiens) (UniProt P53778).
T2 sequence (whole entry): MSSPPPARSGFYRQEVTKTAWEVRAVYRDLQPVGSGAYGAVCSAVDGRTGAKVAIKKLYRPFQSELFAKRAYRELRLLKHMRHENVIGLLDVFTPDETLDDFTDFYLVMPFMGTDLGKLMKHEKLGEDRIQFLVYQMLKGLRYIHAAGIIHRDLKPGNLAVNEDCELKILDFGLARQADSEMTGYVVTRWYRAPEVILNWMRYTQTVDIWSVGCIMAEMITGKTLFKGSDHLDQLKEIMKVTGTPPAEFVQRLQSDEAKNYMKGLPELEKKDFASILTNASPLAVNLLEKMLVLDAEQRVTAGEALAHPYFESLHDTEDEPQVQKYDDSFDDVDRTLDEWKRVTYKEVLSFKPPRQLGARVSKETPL
The settings on record: at 0.1 µM.

The target in assay [11] is T2, Mitogen-activated protein kinase 12 (Homo sapiens). The settings on record: at 1 µM.
Assay [12] has as its target SRSF protein kinase 1 (Homo sapiens) (UniProt Q96SB4). The settings on record: at 0.1 µM.
Assay [13] has the same target. The settings on record: at 1 µM.
Assay [14] concerns the target Phosphatidylinositol 4,5-bisphosphate 3-kinase catalytic subunit alpha isoform (Homo sapiens) (UniProt P42336). The settings on record: at 0.1 µM.
Assay [15] shares this target. The settings on record: at 1 µM.
The target of assay [16] is T3, Phosphatidylinositol 4,5-bisphosphate 3-kinase catalytic subunit delta isoform (Homo sapiens) (UniProt O00329).
T3 sequence (whole entry): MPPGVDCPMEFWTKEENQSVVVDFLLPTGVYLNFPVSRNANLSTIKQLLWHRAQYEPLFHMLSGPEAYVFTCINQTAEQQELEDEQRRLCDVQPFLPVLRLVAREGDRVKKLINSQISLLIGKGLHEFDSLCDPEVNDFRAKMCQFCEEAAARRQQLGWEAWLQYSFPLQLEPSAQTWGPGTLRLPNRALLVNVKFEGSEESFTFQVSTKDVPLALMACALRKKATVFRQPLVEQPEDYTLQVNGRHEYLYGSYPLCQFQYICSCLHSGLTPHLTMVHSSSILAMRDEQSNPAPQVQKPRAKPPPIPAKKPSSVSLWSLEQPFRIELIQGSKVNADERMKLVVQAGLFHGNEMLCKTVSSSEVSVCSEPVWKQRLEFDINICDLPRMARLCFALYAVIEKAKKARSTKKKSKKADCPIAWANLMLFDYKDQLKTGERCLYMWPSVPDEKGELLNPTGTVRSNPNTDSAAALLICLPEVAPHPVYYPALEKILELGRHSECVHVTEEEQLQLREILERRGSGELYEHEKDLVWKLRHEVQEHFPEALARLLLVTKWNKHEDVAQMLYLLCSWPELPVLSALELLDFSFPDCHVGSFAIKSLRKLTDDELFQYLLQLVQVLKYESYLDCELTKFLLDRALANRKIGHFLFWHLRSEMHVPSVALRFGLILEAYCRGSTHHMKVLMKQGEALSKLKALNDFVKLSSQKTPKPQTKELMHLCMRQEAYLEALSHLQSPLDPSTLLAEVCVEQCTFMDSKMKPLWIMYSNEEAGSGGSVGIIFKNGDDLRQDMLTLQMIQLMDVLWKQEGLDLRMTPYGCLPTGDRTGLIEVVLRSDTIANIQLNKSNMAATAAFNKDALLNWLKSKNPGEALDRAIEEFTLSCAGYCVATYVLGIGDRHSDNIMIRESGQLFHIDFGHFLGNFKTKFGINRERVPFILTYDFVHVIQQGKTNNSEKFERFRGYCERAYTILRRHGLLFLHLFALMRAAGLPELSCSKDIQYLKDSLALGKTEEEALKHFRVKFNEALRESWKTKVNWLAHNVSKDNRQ
The settings on record: at 0.1 µM.

Assay [17] addresses T3, Phosphatidylinositol 4,5-bisphosphate 3-kinase catalytic subunit delta isoform (Homo sapiens). The settings on record: at 1 µM.
The target of assay [18] is Phosphatidylinositol 4-kinase beta (Homo sapiens) (UniProt Q9UBF8). The settings on record: at 0.1 µM.
Assay [19] has the same target. The settings on record: at 1 µM.
Assay [20] deals with Sphingosine kinase 1 (Homo sapiens) (UniProt Q9NYA1). The settings on record: at 0.1 µM.
Sphingosine kinase 1 (Homo sapiens), sequence (Q9NYA1 whole entry): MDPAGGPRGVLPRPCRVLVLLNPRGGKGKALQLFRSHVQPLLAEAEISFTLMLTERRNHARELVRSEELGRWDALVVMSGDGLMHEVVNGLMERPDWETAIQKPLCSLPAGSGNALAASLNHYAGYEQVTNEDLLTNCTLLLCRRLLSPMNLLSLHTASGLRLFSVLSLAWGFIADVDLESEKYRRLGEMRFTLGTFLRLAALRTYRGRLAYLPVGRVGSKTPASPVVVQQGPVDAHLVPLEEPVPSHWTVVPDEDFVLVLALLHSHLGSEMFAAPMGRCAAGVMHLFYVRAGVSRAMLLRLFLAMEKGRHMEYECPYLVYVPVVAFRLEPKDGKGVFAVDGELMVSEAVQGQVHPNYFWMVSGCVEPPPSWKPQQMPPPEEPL

Phosphatidylinositol 4-kinase beta (Homo sapiens), sequence (Q9UBF8 2-816 limits assumed): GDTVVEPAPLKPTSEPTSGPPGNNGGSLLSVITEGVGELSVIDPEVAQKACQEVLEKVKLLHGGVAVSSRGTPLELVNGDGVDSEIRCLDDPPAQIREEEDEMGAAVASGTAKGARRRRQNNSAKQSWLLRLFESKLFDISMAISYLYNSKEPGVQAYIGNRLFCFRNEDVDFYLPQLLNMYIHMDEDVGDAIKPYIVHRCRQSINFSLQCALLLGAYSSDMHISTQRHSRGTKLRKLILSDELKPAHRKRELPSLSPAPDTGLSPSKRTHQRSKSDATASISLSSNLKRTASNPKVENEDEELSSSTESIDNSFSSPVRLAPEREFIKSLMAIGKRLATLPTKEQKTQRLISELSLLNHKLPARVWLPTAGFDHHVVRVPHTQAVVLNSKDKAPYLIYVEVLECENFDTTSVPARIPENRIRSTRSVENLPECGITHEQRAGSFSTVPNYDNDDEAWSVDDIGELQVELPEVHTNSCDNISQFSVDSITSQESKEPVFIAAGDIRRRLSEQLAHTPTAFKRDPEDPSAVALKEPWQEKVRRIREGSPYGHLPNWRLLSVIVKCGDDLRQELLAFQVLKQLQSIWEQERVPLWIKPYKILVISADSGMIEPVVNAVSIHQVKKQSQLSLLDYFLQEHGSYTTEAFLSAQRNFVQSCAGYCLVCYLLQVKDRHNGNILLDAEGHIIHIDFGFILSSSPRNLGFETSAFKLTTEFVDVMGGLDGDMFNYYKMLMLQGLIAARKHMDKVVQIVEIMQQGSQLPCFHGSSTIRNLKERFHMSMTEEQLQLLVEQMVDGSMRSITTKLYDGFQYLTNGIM
Mitogen-activated protein kinase 3 (Homo sapiens), sequence (P27361 whole entry): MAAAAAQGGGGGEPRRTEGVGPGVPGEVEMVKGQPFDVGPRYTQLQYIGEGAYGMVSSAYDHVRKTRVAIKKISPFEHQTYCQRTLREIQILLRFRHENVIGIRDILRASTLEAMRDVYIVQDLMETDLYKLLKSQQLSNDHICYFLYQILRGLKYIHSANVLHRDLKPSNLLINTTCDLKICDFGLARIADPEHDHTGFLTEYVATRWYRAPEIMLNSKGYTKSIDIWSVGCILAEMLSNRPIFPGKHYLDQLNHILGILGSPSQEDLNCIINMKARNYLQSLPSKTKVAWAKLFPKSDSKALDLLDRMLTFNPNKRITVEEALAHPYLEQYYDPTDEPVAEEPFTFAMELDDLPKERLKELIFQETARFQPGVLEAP
Mitogen-activated protein kinase 14 (Homo sapiens), sequence (Q16539 whole entry): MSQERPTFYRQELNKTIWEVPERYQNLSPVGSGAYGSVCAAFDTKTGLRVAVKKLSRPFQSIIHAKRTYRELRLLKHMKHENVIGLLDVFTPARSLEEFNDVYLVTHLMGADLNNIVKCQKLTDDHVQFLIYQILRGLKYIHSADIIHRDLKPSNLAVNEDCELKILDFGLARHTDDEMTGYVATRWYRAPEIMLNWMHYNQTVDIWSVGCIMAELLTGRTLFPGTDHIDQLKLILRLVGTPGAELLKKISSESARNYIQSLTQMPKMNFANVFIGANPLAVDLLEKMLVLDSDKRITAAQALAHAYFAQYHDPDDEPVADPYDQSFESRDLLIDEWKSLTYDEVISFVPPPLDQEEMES
Phosphatidylinositol 4,5-bisphosphate 3-kinase catalytic subunit alpha isoform (Homo sapiens), sequence (P42336 whole entry, canonical isoform): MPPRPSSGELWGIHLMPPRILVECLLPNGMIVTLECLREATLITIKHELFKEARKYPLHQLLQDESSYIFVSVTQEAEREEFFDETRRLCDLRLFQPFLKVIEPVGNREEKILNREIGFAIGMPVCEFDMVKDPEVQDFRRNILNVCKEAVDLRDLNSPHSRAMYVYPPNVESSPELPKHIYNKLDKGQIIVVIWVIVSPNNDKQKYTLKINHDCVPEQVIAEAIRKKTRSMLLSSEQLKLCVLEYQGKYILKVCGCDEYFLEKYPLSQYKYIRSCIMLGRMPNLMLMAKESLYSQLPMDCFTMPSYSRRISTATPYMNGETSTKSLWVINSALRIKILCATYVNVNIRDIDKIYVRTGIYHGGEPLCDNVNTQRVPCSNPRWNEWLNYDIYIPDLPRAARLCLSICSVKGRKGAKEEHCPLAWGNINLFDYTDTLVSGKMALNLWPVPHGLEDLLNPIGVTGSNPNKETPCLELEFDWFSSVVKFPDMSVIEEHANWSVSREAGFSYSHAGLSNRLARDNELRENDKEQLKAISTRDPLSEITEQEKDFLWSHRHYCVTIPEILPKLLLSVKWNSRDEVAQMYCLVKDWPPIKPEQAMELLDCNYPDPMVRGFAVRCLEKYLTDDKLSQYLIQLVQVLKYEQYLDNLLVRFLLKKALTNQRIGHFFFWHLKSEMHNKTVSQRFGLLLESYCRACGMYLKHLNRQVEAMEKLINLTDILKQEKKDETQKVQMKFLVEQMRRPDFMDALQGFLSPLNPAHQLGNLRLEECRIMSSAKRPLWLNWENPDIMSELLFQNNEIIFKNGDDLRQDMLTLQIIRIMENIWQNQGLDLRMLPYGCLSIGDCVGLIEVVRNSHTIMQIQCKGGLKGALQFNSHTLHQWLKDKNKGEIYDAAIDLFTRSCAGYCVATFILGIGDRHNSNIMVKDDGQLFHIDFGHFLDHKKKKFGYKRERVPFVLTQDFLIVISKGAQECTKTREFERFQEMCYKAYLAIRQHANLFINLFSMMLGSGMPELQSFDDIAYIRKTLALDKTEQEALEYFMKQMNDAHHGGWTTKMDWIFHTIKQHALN
Mitogen-activated protein kinase 11 (Homo sapiens), sequence (Q15759 whole entry): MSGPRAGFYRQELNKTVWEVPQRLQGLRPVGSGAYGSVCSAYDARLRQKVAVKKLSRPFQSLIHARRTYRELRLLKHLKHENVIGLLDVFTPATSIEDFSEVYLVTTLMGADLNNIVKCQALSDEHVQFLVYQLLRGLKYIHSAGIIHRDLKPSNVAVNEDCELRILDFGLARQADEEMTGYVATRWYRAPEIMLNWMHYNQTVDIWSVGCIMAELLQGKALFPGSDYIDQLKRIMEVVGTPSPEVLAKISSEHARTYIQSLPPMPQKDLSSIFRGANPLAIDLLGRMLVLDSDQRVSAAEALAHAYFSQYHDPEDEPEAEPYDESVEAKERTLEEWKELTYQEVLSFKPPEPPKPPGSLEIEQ
SRSF protein kinase 3 (Homo sapiens), sequence (Q9UPE1 whole entry): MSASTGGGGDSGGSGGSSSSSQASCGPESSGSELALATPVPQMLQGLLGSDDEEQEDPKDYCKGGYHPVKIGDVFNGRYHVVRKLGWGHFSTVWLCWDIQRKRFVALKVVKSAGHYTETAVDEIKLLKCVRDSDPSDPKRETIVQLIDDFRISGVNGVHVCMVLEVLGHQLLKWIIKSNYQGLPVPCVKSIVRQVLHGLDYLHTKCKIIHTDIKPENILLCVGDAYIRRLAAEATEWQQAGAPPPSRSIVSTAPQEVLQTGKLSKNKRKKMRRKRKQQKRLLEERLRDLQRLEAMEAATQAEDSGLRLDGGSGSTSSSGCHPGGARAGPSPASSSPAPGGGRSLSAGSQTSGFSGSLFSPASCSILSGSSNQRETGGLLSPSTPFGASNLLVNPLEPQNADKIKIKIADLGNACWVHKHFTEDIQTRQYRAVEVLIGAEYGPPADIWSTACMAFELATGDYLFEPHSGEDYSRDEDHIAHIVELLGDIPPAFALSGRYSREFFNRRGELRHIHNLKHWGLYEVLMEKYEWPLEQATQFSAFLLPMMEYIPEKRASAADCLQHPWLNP
SRSF protein kinase 1 (Homo sapiens), sequence (Q96SB4 whole entry): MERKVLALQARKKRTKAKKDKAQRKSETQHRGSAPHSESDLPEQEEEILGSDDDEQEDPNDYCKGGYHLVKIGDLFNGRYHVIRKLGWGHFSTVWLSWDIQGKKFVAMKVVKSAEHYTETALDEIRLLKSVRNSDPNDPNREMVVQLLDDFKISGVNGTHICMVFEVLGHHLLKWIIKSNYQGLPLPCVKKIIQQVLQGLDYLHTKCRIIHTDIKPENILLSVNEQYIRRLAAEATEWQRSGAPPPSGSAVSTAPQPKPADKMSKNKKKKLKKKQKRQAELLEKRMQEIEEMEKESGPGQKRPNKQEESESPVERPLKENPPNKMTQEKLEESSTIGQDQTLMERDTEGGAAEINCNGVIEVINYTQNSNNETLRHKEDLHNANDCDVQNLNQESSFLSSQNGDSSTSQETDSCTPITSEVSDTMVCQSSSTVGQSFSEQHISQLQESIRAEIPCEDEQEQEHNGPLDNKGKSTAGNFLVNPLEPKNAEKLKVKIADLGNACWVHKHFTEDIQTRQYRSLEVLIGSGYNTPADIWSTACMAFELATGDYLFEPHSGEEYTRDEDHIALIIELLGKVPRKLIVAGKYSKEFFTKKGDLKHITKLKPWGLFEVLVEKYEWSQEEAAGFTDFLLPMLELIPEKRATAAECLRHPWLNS

`O=C(O[C@H]1CN[C@H](C#Cc2cc3ncnc(Nc4ccc(Cc5ccccc5)cc4)c3s2)C1)N1CCOCC1`: the inhibition was 2.11% in assay [1]; -2.44% in assay [2]; -1.14% in assay [3]; 4.54% in [4]; 2.37% in assay [5]; 0.92% in assay [6]. Further, the inhibition in assay [7] is 4.95%; in [8] it was 2.02%; in assay [9] it was 0.36%; in assay [10], 1.75%; in [11] it was 1.72%; in assay [12] it was -2.56%. Besides, the inhibition is -2.4% in assay [13]; 3.61% in assay [14]; 11.2% in [15]; 1.42% in assay [16]; 8.98% in [17]; 0.59% in assay [18]. In addition, the inhibition in [19] was -0.78%; in assay [20], 0.79%.

With `COC(=O)Nc1nc2ccc(S(=O)(=O)c3ccc(NC(=O)Nc4cc(C(F)(F)F)ccc4F)cc3)cc2[nH]1`, the inhibition was 3.32% in assay [1]; -1.38% in assay [2]; -1.81% in assay [3]; 3.23% in [4]; 8.81% in assay [5]; 8.26% in assay [6]. Moreover, the inhibition in assay [7] was 8.9%; in [8], 1.33%; in assay [9], 2.66%; in assay [10], 1.77%; in [11], 2.36%; in assay [12] it was -1.52%. Further, the inhibition in assay [13] is -4.55%; in assay [14], 0.87%; in [15], 2.69%; in assay [16] it was 2.19%; in [17], 2.98%; in [18], 1.19%. Further, the inhibition in [19] was 1.36%; in [20] it was -0.71%.

For the compound `COc1ccc(-c2cc3c(N)ncnc3o2)cc1`, the inhibition in assay [1] is -1.51%; in [2], -0.13%; in assay [3], -0.8%; in assay [4] it was -1.46%; in assay [5], 0.41%; in assay [6], -1.4%. Moreover, the inhibition in assay [7] was -0.96%; in [8], -2.33%; in [9] it was -2.56%; in assay [10], -1.44%; in assay [11], -1.89%; in [12], -1.58%. Further, the inhibition in assay [13] was 1.06%; in assay [14] it was -1.98%; in assay [15], -0.52%; in [16], -0.57%; in assay [17] it was 0.07%; in [18], -0.47%. Besides, the inhibition in [19] is -0.47%; in assay [20], 9.34%.

In the case of `Cc1cccc(Nc2ncc(-c3ccccc3)o2)c1`, the inhibition in [1] was 3.87%; in [2] it was 3.41%; in assay [3], -1.61%; in [4], 5.91%; in assay [5] it was 6.59%; in [6], 3.23%. The inhibition was 6.62% in assay [7]; 1.76% in [8]; 2.94% in [9]; 2.73% in [10]; 4.77% in assay [11]; -2.35% in assay [12]. The inhibition in assay [13] is 0.2%; in assay [14], 0.69%; in assay [15] it was -0.17%; in assay [16] it was 0.73%; in assay [17] it was 1.52%; in [18], 1.05%. Further, the inhibition is 2.54% in assay [19] and 1% in assay [20].

As to `COc1ccc2[nH]c3c4[nH]c5ccc(OC)cc5c4c4c(c3c2c1)C(=O)NC4=O`, the inhibition in assay [1] was 6.91%; in assay [2], 1.23%; in assay [3], 18.3%; in assay [4], 4.65%; in assay [5] it was 10.8%; in assay [6], 3.15%. Also, the inhibition in assay [7] is 7.66%; in [8] it was 0.8%; in assay [9] it was 2.74%; in assay [10] it was 4.16%; in assay [11], 1.03%; in assay [12], -1%. Moreover, the inhibition in [13] is 6.5%; in assay [14] it was 6.77%; in [15], 14.6%; in assay [16], 4.48%; in assay [17], 10.1%; in assay [18], -1.55%. The inhibition in assay [19] was -0.12%; in assay [20] it was -3.65%.

Turning to `COc1cccc(-n2ncc3c(N/N=C/c4ccc(F)cc4)ncnc32)c1`, the inhibition is 3.8% in assay [1]; -0.53% in assay [2]; 1.02% in [3]; 2.2% in assay [4]; 7.4% in assay [5]; 4.13% in [6]. For the same compound, the inhibition was 6.02% in assay [7]; 6.87% in assay [8]; 6.81% in assay [9]; -0.23% in assay [10]; 1.41% in assay [11]; -0.75% in assay [12]. Moreover, the inhibition in assay [13] is 2.6%; in [14], 3.46%; in assay [15], 19.1%; in [16] it was 0.55%; in [17] it was 17.3%; in assay [18], -4.22%. The inhibition in [19] is -5.29%; in assay [20] it was 2.72%.

With `Nc1nc(-c2ccc(F)cc2)c(-c2ccc3ncccc3n2)s1`, the inhibition in assay [1] was 3.86%; in assay [2], -0.15%; in assay [3], 2.22%; in assay [4] it was 23.6%; in [5] it was 76.4%; in assay [6] it was 7.76%. The inhibition was 33.1% in [7]; 5.53% in assay [8]; 5.76% in assay [9]; 1.26% in assay [10]; 2.9% in assay [11]; -1.42% in assay [12]. Also, the inhibition in assay [13] came out at 1.42%; in assay [14], 7.33%; in [15], 20.4%; in assay [16] it was 7.18%; in assay [17], 32.8%; in assay [18], 8.12%. In addition, the inhibition in assay [19] was 7.23%; in [20] it was 0.08%.
